These entries were drawn from the full list.
aSyn UTR act: Activators via SNCA 5'UTR binding, MLPCN. alpha-synuclein 5'UTR reporter, activators screen. actives 7.1% (n = 300,000). AID 1814, 2009. activity score, % (tested at 7.5 µM), hits read low; in the data active means activity score below about -60%
* = called active by the depositor.

What do the screens show for `Cc1ccc(C)c(C(=O)Nc2nc3ccccc3[nH]2)c1`?
aSyn UTR act: -69.4*

Results for COc1ccc(NC(=O)c2ccc3[nH]c(C)c(C)c3c2)cc1 ?
aSyn UTR act: -101.4*

What do the screens show for `CC(/C=N/Nc1nc(C)cc(=O)[nH]1)=C\c1ccccc1`?
aSyn UTR act: -67.4*

How did Cn1c2ccc(Br)cc2c2nnc(SCC(=O)O)nc21 do in these assays?
aSyn UTR act: 62.0

How did CC(=O)c1c(C)[nH]c(C(=O)Nc2nc(-c3ccccc3)c(C)s2)c1C do in these assays?
aSyn UTR act: -76.4*

What do the screens show for `Cc1ccc(NC(=O)CN(C)S(=O)(=O)c2cccs2)cc1F`?
aSyn UTR act: -63.8*

What do the screens show for `CC(C)COc1ccc(C(=O)Nc2sc3c(c2C(=O)O)CC(C)(C)OC3)cc1`?
aSyn UTR act: 62.6

Results for CC1(C)Cc2c(sc(NC(=O)COc3cccc4ccccc34)c2C#N)C(C)(C)N1 ?
aSyn UTR act: 71.9

How did COc1ccc(NC(=O)c2ccccc2F)cc1Cl do in these assays?
aSyn UTR act: -156.2*

What do the screens show for `CCc1ccc(NC(=O)c2cnc3scc(C)n3c2=O)cc1`?
aSyn UTR act: -246.7*

Results for O=[N+]([O-])c1cccc(-c2csc(Nc3ccccc3)n2)c1 ?
aSyn UTR act: -299.0*

What do the screens show for `CC1CCCN(C(C(=O)NC2CCCCC2)c2cc3c(cc2[N+](=O)[O-])OCO3)C1` (stereo not drawn)?
aSyn UTR act: -81.2*

How did CC(C)(C)c1ccc(-c2noc(CCC(N)=O)n2)cc1 do in these assays?
aSyn UTR act: 90.8

Results for COc1ccc(C2=NOC(C(=O)NCc3ccco3)C2)cc1 (stereo not drawn) ?
aSyn UTR act: -77.1*

Results for Cn1cccc1C(=O)C(=O)Nc1ccc(Cl)cc1 ?
aSyn UTR act: -119.4*

Results for Cc1ccc(C)c(NC(=O)c2cc(-c3cc(C)c(C)cc3O)n[nH]2)c1 ?
aSyn UTR act: -233.0*

How did Cc1csc(N/N=C/c2ccc([N+](=O)[O-])cc2)n1 do in these assays?
aSyn UTR act: -147.5*

What do the screens show for `CCCN1CN=C(Nc2nc3ccccc3o2)NC1`?
aSyn UTR act: -112.9*

How did CN(C)c1ccc(C(=O)c2ccc(O)cc2O)cc1 do in these assays?
aSyn UTR act: -114.1*

What do the screens show for `CCOc1cc(/C=C/C(=O)Nc2ccc(C(=O)NCCN(CC)CC)cc2)ccc1OCC(C)C`?
aSyn UTR act: 47.3

Results for CC(/C=C1\NC(=S)NC1=O)=C\c1ccccc1 ?
aSyn UTR act: -62.0*

What do the screens show for `C=CCN1C(=O)S/C(=C\c2ccc(N3CCOCC3)cc2C)C1=O`?
aSyn UTR act: -151.6*

Results for c1ccc(-c2ccc(-c3[nH]ncc3CN3CCC(N4CCSCC4)CC3)cc2)cc1 ?
aSyn UTR act: -143.3*

Results for N#Cc1ccsc1NC(=O)COC(=O)c1cc2ccccc2cc1O ?
aSyn UTR act: -178.1*

What do the screens show for `Cc1ccsc1/C=N/NC(=S)NCCc1ccccc1`?
aSyn UTR act: -108.0*

How did Cc1nc2nc(-c3ccc(Cl)cc3)nn2c(C)c1Cl do in these assays?
aSyn UTR act: -234.9*

Results for Cc1nnc(NC(=O)c2cccc(Br)c2)s1 ?
aSyn UTR act: -95.9*

Results for COc1ccc(CCNC(=O)c2nonc2N)cc1 ?
aSyn UTR act: -85.1*

How did O=C(Nc1nc2ccccc2[nH]1)c1ccc(Cl)c([N+](=O)[O-])c1 do in these assays?
aSyn UTR act: -109.2*

Results for CC(C)NC(=S)N/N=C/c1sc(N2CCCCC2)nc1-c1cccs1 ?
aSyn UTR act: -68.5*

How did O=c1cc(-c2ccc(O)cc2)oc2cc(O)cc(O)c12 do in these assays?
aSyn UTR act: -269.3*

Results for COc1ccc(-n2cc(-c3ccccc3)nc2SC)cc1 ?
aSyn UTR act: -121.3*

What do the screens show for `O=C(Nc1cnc2ccccc2c1)c1cccnc1`?
aSyn UTR act: -101.0*

How did O=C(Nc1ccc(F)cc1Cl)c1ccc2c(=O)n3c(nc2c1)CCCCC3 do in these assays?
aSyn UTR act: -144.3*

What do the screens show for `O=C(NCC1CCOCC1)c1ccc2nc(Cc3cccc(Cl)c3)oc2c1`?
aSyn UTR act: -79.4*

How did NC(=O)C1CC(=O)N(c2ccc(OCc3ccc(Cl)cc3)cc2)C1 (stereo not drawn) do in these assays?
aSyn UTR act: -146.0*

Results for COc1ccc(-c2c(C)nc3c(-c4ccc(F)cc4)cnn3c2N)cc1 ?
aSyn UTR act: -142.9*

What do the screens show for `O=C(N/N=C\c1cc(Br)ccc1O)c1ccc(S(=O)(=O)N2CCCCC2)cc1`?
aSyn UTR act: 109.7

How did CC(C)OCCCNC(=S)NNC(=O)c1ccc(Cl)c(Cl)c1 do in these assays?
aSyn UTR act: -87.4*

How did CCCCn1cnc2sc(-c3ccccc3)cc2c1=O do in these assays?
aSyn UTR act: -212.7*

How did CC(C)Cc1cc(C(=O)NCc2cccs2)no1 do in these assays?
aSyn UTR act: -164.4*

Results for Cc1ccc(NC(=O)Nc2cnccn2)cc1C ?
aSyn UTR act: -68.1*

Results for COCCCNCCCCOc1ccc(OCc2ccccc2)cc1 ?
aSyn UTR act: -69.2*

How did COC(=O)N1CCc2c(sc(NC(=O)C3COc4ccccc4O3)c2C(N)=O)C1 (stereo not drawn) do in these assays?
aSyn UTR act: -136.7*

What do the screens show for `CN(C)c1ccc(N=C/C=C2/N(C)c3ccccc3C2(C)C)cc1`?
aSyn UTR act: -83.6*

Results for CCc1ccc(-c2ccc(C(=O)O)cc2)nc1 ?
aSyn UTR act: -126.1*

Results for O=C(CSc1nnc(-c2ccc(O)cc2)o1)Nc1ccccc1 ?
aSyn UTR act: -100.2*

How did Cc1ccc(NC(=O)CSc2ccc(-c3ccc4c(c3)OCO4)nn2)cc1F do in these assays?
aSyn UTR act: -76.0*

What do the screens show for `CCOc1ccc2nc(NC(=O)c3cnccn3)sc2c1`?
aSyn UTR act: -127.5*

What do the screens show for `COc1ccc(-c2cn3ccccc3n2)cc1[N+](=O)[O-]`?
aSyn UTR act: -162.2*

What do the screens show for `Cc1ccc(-c2nn(-c3ccccc3)cc2C=O)o1`?
aSyn UTR act: -87.7*

Results for Cc1cc(C(=O)CSc2ccc3c(c2)OCCO3)c(C)n1C1CC1 ?
aSyn UTR act: -125.9*

Results for O=C(NC(=S)NNC(=O)c1cnccn1)c1ccc(F)cc1 ?
aSyn UTR act: 70.3

Results for COc1cc(/C=C2/C(=N)N3N=C(CC(=O)N4CCOCC4)SC3=NC2=O)ccc1OCc1ccccc1 ?
aSyn UTR act: -128.6*

How did Cc1cc(/C=C(\C#N)C(=O)NCc2ccco2)c(C)n1-c1cccnc1 do in these assays?
aSyn UTR act: -100.0*

How did Cc1cccc(Nc2nc(-c3ccc(O)cc3O)cs2)n1 do in these assays?
aSyn UTR act: -125.9*

How did O=c1c2ccccc2ncn1CCOc1ccccc1[N+](=O)[O-] do in these assays?
aSyn UTR act: -63.2*

Results for Cc1ccc(C(=O)COc2ccccc2N2C(=O)c3ccccc3C2=O)cc1 ?
aSyn UTR act: -127.5*

Results for COc1ccc(NC(=O)c2ccc([N+](=O)[O-])s2)c([N+](=O)[O-])c1 ?
aSyn UTR act: -92.2*

Results for O=C(Nc1cccc(Cl)c1)N1CCN(Cc2ccccc2)CC1 ?
aSyn UTR act: -158.8*

What do the screens show for `CCOC(=O)c1nn(-c2ccc(C)cc2)cc1O`?
aSyn UTR act: -62.3*

How did Cc1ccc(C(=O)Nc2cnc3ccccc3c2)cc1 do in these assays?
aSyn UTR act: 103.5

What do the screens show for `CCN(CC)C(=O)c1cc(-c2ccccc2OC)on1`?
aSyn UTR act: -124.8*

How did O=C(COc1ccccc1)Nc1cccc(-c2nnc(-c3ccccc3)o2)c1 do in these assays?
aSyn UTR act: -64.3*

How did Nc1ccc2oc(-c3ccccc3Cl)nc2c1 do in these assays?
aSyn UTR act: 56.6
